From PubChem BioAssay (Tox21)
Records with an inconclusive call do not appear. Calls of active or inactive are those of the source. Unless noted, calls follow the shape of the dose curve; as a rule, active = well fitted curve in the direction sought with a large enough effect in the repeat runs; inconclusive = weak or mixed curves; inactive = no such curve, though single readings can be large; an effect the other way counts as inactive or inconclusive.

What was measured:
[1] = qHTS assay to identify small molecule antagonists of the thyroid receptor (TR) signaling pathway - cell viability counter screen (AID 743064); also: nearly all actives have a fitted effect of over 50% in size
Outline: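 Plate GH3.TRE-Luc cells; incubate 4 h at 37 °C; add compound, then T3 to 1 nM final; incubate 23.5 h; add CellTiter-Fluor; incubate 30 min at 37 °C, 5% CO2; read fluorescence.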

[2] = qHTS assay to identify small molecule antagonists of the thyroid receptor (TR) signaling pathway (AID 743065); also: series mostly up to about 70 µM; nearly all actives have a fitted effect of over 55% in size
Outline: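 Antagonism measured as loss of luciferase signal in GH3 cells stably carrying a TRE-luciferase reporter, co-treated with compound and T3 (1 nM final) for 23.5 h at 37 C. Viability was read in the same well by CellTiter-Fluor.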

[3] = system: thyroid hormone receptor (rat, GH3 cells); assay: qHTS assay to identify small molecule agonists of the thyroid receptor (TR) signaling pathway (AID 743066; calls by dose curve)
[4] = target: Estrogen receptor (Homo sapiens) (UniProt P03372); assay: qHTS assay to identify small molecule antagonists of the estrogen receptor alpha (ER-alpha) signaling pathway (AID 743069; active = well fitted curve in the direction sought with a large enough effect in the signal ratio in the repeat runs, not every such curve was filed as active; the % refers to the signal ratio)
Outline: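 Antagonist mode: compounds in DMSO were co-added with 17beta-estradiol to ER-alpha-bla HEK293 cells (2% charcoal-stripped serum) and left 18 h at 37C. Reporter inhibition was measured as FRET fluorescence after 2 h LiveBLAzer substrate at room temperature.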

[5] = qHTS assay to identify small molecule antagonists of the estrogen receptor alpha (ER-alpha) signaling pathway - cell viability counter screen (AID 743074; calls by dose curve;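 also: HEK293 cells carrying ER-alpha-UAS-bla reporter stimulated with 17beta-estradiol; nearly all actives have a fitted effect of over 45% in size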)
[6] = target: Estrogen receptor (Homo sapiens) (UniProt P03372); assay: qHTS assay to identify small molecule agonists of the estrogen receptor alpha (ER-alpha) signaling pathway (AID 743075; calls by dose curve;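 also: HEK293 GripTite cells with ER-alpha and UAS-driven beta-lactamase reporter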)
[7] = target: Estrogen receptor (Homo sapiens) (UniProt P03372); assay: qHTS assay to identify small molecule agonists of the estrogen receptor alpha (ER-alpha) signaling pathway using the BG1 cell line (AID 743079); also: nearly all actives have a fitted effect of over 20% in size
[8] = qHTS assay to identify small molecule antagonists of the estrogen receptor alpha (ER-alpha) signaling pathway using the BG1 cell line (AID 743080; calls by dose curve;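 also: BG1 cells stimulated with 17beta-estradiol alongside compound; series mostly up to about 70 µM; nearly all actives have a fitted effect of over 25% in size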)
Outline: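 Quantitative HTS on the Tox21 10K library: BG1 cells with endogenous ER-alpha and ERE-luciferase reporter, 17beta-estradiol stimulation, 21.5 h compound exposure, luminescence endpoint with parallel fluorescence cytotoxicity counter-read.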

[9] = qHTS assay to identify small molecule antagonists of the estrogen receptor alpha (ER-alpha) signaling pathway using the BG1 cell line - cell viability counter screen (AID 743081);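 also: compound given together with 17beta-estradiol as the ER stimulus; series mostly up to about 70 µM; nearly all actives have a fitted effect of over 45% in size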
[10] = target: Aromatase (Homo sapiens) (UniProt P11511); assay: qHTS assay to identify aromatase inhibitors (AID 743083); also: series mostly up to about 70 µM; nearly all actives have a fitted effect of over 55% in size
[11] = qHTS assay to identify aromatase inhibitors - cell viability counter screen (AID 743084);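 also: cells stimulated with testosterone during compound exposure; nearly all actives have a fitted effect of over 55% in size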
[12] = target: Aryl hydrocarbon receptor (Homo sapiens) (UniProt P35869); assay: qHTS assay to identify small molecule that activate the aryl hydrocarbon receptor (AhR) signaling pathway (AID 743085);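 also: HG2L7.5c1 human HepG2 liver cells with stably integrated DRE-driven firefly reporter; series mostly up to about 70 µM; nearly all actives have a fitted effect of over 15% in size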
Outline: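 Steps: seed HepG2-AhR-luc cells; allow 5 h at 37C; pin-transfer test compound or vehicle; incubate 24 h at 37C; add viability dye (30 min, 37C) and read fluorescence; add luciferase substrate (30 min, RT) and read luminescence.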

[13] = qHTS assay to identify small molecule that activate the aryl hydrocarbon receptor (AhR) signaling pathway - cell viability counter screen (AID 743086);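 also: HepG2 liver cells carrying the AhR DRE luciferase reporter; series mostly up to about 70 µM; nearly all actives have a fitted effect of over 45% in size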
Outline: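 Cytotoxicity counter screen: CellTiter-Fluor signal (30 min, 37 C) in 4000 HepG2 cells/well carrying the DRE-luciferase reporter, following 24 h compound exposure at 37 C.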

[14] = qHTS assay to identify small molecule antagonists of the peroxisome proliferator-activated receptor gamma (PPARg) signaling pathway - cell viability counter screen (AID 743194); also: nearly all actives have a fitted effect of over 55% in size
Outline: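 Viability was measured as CellTiter-Glo luminescence in GeneBLAzer PPARg UAS-bla HEK293H cells. These cells had been exposed 17 h at 37 C to compounds together with rosiglitazone at 50 nM final, with the beta-lactamase readout taken in the same wells.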

[15] = qHTS assay for small molecule agonists of the antioxidant response element (ARE) signaling pathway (AID 743202; active = well fitted activation curve with a large enough effect in the signal ratio in the repeat runs, not every such curve was filed as active; the % refers to the signal ratio)
Outline: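 After 16 hours of compound treatment at 37 C, HepG2 cells with a stably integrated ARE-driven beta-lactamase reporter were loaded 2 hours at room temperature with LiveBLAzer B/G FRET substrate and fluorescence intensity measured.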

[16] = qHTS assay for small molecule agonists of the antioxidant response element (ARE) signaling pathway - cell viability counter screen (AID 743203; calls by dose curve; also: nearly all actives have a fitted effect of over 55% in size)
Outline: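 Viability counter screen: CellTiter-Glo luminescence, read after 30 min at room temperature, in ARE-bla HepG2 wells. Compound exposure lasted 16 h at 37C/5% CO2, following a 5 h pre-incubation of the cells after plating.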

[17] = qHTS assay for small molecule activators of the heat shock response signaling pathway - cell viability counter screen (AID 743209); also: nearly all actives have a fitted effect of over 50% in size
Outline: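 Cytotoxicity counter screen run in the same wells as the heat-shock bla reporter assay: HeLa HSE-bla cells, 5 h compound exposure at 37 C, viability read by CellTiter-Glo luminescence.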

[18] = qHTS assay for small molecule activators of the heat shock response signaling pathway (AID 743210; active = well fitted activation curve with a large enough effect in the signal ratio in the repeat runs, with a control signal flat, not every such curve was filed as active; the % refers to the signal ratio; also: series mostly up to about 63 µM)
Outline: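 Compound exposure lasted 5 h at 37 C in HeLa cells carrying a heat-shock-element-driven beta-lactamase reporter. Read-out: fluorescence intensity after 2.5 h room-temperature loading with LiveBLAzer B/G FRET substrate.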

[19] = target: Peroxisome proliferator-activated receptor gamma (Homo sapiens) (UniProt P37231); assay: qHTS assay to identify small molecule agonists of the peroxisome proliferator-activated receptor gamma (PPARg) signaling pathway (AID 743094; active = well fitted activation curve with a large enough effect in the signal ratio in the repeat runs, not every such curve was filed as active; the % refers to the signal ratio)
Outline: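 Agonist activity was taken from a beta-lactamase reporter (FRET substrate, 1 h at room temperature) in HEK293H cells carrying a PPARg UAS-bla construct. Compounds in DMSO were incubated 17 h at 37C after a 5 h cell pre-incubation.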

[20] = target: Peroxisome proliferator-activated receptor gamma (Homo sapiens) (UniProt P37231); assay: qHTS assay to identify small molecule antagonists of the peroxisome proliferator-activated receptor gamma (PPARg) signaling pathway (AID 743191; calls by dose curve; also: series mostly up to about 63 µM; nearly all actives have a fitted effect of over 30% in size)
Outline: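 Beta-lactamase reporter under UAS control in HEK293H PPARg-bla cells; compound treatment 17 h at 37C. Read-out: fluorescence intensity after 1 h room-temperature incubation with LiveBLAzer B/G FRET substrate.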

Measured: Potency

Aryl hydrocarbon receptor (Homo sapiens), sequence (P35869 whole entry, looked up): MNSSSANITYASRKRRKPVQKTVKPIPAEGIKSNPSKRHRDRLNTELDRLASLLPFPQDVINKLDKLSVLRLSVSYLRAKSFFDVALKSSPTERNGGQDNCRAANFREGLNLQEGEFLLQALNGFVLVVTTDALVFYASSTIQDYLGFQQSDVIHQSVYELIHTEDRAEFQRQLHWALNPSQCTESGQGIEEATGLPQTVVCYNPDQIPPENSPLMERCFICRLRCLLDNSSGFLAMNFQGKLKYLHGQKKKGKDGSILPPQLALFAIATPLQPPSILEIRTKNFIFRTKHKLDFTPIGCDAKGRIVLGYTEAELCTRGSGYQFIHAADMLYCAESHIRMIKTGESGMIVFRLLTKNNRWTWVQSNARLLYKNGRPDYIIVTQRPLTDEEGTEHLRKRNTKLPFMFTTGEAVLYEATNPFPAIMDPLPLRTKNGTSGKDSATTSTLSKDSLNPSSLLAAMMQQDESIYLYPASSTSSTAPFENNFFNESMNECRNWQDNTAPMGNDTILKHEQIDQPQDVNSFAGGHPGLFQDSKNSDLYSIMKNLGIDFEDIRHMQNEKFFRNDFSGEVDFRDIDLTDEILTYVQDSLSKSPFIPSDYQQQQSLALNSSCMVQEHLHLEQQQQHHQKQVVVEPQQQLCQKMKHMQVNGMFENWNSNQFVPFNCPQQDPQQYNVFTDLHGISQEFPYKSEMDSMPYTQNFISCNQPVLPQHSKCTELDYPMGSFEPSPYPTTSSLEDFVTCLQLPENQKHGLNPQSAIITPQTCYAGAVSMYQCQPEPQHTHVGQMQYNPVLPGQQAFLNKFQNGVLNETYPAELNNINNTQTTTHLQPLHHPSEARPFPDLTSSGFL
Aromatase (Homo sapiens), sequence (P11511 whole entry, looked up): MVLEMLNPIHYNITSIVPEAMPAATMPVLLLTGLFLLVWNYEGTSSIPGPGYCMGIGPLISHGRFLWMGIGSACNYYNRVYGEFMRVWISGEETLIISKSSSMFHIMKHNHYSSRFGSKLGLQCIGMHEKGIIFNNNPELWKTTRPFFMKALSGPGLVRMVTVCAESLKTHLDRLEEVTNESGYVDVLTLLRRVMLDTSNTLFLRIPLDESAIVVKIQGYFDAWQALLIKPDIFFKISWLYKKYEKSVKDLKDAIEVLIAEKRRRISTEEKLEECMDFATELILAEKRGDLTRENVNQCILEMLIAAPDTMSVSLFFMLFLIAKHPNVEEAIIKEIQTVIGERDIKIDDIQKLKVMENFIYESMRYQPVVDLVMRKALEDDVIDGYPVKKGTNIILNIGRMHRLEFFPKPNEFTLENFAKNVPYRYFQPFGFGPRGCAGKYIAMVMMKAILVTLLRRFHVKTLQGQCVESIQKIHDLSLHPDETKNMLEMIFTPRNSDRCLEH
Peroxisome proliferator-activated receptor gamma (Homo sapiens), sequence (P37231 whole entry, looked up): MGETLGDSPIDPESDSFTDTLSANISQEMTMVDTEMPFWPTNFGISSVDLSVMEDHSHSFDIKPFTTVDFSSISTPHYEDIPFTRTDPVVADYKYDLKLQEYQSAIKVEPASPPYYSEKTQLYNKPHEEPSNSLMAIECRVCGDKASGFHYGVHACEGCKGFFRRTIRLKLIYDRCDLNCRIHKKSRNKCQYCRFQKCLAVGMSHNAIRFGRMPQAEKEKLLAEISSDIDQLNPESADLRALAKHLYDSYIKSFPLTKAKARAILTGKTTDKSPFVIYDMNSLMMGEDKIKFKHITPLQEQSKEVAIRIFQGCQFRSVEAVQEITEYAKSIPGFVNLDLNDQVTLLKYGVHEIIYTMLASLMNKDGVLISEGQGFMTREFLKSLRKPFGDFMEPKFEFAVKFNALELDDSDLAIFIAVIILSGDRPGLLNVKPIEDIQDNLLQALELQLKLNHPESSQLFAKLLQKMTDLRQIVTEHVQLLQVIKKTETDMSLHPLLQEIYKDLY
Estrogen receptor (Homo sapiens), sequence (P03372 whole entry, looked up): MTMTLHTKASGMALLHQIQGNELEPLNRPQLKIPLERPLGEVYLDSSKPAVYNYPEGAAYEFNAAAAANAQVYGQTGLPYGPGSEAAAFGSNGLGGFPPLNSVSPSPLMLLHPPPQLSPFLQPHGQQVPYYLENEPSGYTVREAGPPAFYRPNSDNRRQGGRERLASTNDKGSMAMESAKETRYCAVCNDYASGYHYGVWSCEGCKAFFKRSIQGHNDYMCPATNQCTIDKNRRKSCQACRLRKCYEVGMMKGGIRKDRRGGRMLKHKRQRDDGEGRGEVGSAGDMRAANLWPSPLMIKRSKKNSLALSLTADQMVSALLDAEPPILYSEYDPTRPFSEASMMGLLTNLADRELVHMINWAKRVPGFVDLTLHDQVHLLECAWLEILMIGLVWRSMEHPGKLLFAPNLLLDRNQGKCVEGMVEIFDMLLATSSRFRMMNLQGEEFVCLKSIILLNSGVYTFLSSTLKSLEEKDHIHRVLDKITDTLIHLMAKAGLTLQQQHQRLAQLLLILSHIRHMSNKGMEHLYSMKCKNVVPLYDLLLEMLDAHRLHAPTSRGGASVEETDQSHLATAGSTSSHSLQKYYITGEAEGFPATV

C1CCCCCCCCCCC1
inactive: [1] | [2] | [3] | [4] | [5] | [6] | [7] | [8] | [9] | [10] | [11] | [12] | [13] | [14] | [15] | [16] | [17] | [18]

O=S(=O)(O)c1ccccc1O
inactive: [1] | [2] | [3] | [4] | [6] | [7] | [8] | [9] | [10] | [11] | [12] | [13] | [19] | [20] | [14] | [16] | [17] | [18]

CC/C=C\CCCCO
inactive: [1] | [2] | [3] | [4] | [5] | [6] | [7] | [8] | [9] | [10] | [11] | [12] | [13] | [14] | [15] | [16] | [17] | [18]

CCCCCCCCCCCl
inactive: [1] | [2] | [3] | [4] | [5] | [6] | [7] | [8] | [9] | [10] | [11] | [12] | [13] | [20] | [14] | [15] | [16] | [17] | [18]

c1ccc(CCCc2ccccn2)cc1
inactive: [1] | [2] | [3] | [4] | [5] | [6] | [9] | [10] | [11] | [13] | [19] | [20] | [14] | [16] | [17] | [18]

CC/C=C\C#N
inactive: [1] | [2] | [3] | [4] | [5] | [6] | [7] | [8] | [9] | [10] | [11] | [12] | [13] | [14] | [15] | [16] | [17] | [18]

CC12CCC(CC1=O)C2(C)C (centres undefined)
inactive: [1] | [2] | [3] | [4] | [5] | [6] | [7] | [8] | [9] | [10] | [11] | [12] | [13] | [14] | [15] | [16] | [17] | [18]

CC(C)c1cccc(C(C)C)c1N
inactive: [1] | [2] | [3] | [4] | [5] | [6] | [7] | [8] | [9] | [10] | [11] | [12] | [13] | [20] | [14] | [15] | [16] | [17] | [18]
